Screening results: PubChem BioAssay, several laboratories
ALR H2O2 inh – inhibitors of human ALR sulfhydryl oxidase, primary screen, biochemical, H2O2 detection, HRP-luminol luminescence, single point | 290,000 compounds, 3.8% hits | inhibition, % (test concentration not listed) | FAD-linked sulfhydryl oxidase ALR (Homo sapiens), P55789 | purified ALR, DTT oxidation;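 active = mean replicate inhibition above about 79%, with every replicate also reaching it, limit read from the data; inconclusive = only one of the two criteria met; inactive = mean below limit and not every replicate reaching it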
Rtt109 Vps75 – inhibitors of C. albicans Rtt109/Vps75 HAT, primary screen, biochemical, ThioGlo CoA-SH fluorescence, plate reader. inhibition, % at 34.9 µM. Histone acetyltransferase RTT109 (Candida albicans (strain SC5314 / ATCC MYA-2876)), …. 330,000 compounds, 0.16% hits. purified Rtt109/Vps75, 4 h;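 active = inhibition of at least 50% in every replicate; inconclusive = best replicate reaches 50% inhibition but some replicates fall short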
Efflux pump mplx – inhibitors of Candida efflux pumps in yeast, primary screen, S. cerevisiae, Nile Red, multiplex. S. cerevisiae Candida pump triplex. inhibition, % at 10 µM. 330,000 compounds, 0.44% hits;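 active = plate passing quality check with inhibition over a set limit, or well fluorescence over plate mean plus 4 SD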;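 note: Nile Red retained in pooled yeast measured as flow cytometry median fluorescence; 0% = buffer negative control and 100% = Enniatin B positive control; higher means more Nile Red kept so more efflux inhibition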
Rce1 inh – yeast Rce1p protease inhibitors, primary screen, biochemical, fluorescence, cell-free homogeneous; yeast membranes, quenched prenylated peptide cleavage fluorescence; CAAX prenyl protease 2 (Saccharomyces cerevisiae (strain ATCC 204508 / S288c)), Q03530; AID 2563, 2010; 290,000 compounds, 0.27% hits; calls only;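 active = fall in fluorescence gain of 50% or more versus controls, with final raw signal at or below 3038400; inconclusive = same 50% fall but final raw signal above 3038400; inactive = fall in fluorescence gain under 50%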;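 note: plate controls were neutral control wells for no effect and wells lacking membranes for full effect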
GRK2 inh – compounds blocking aptamer binding on GRK2 – biochemical, human GRK2, bead flow cytometry, HTS, primary screen; FAM-aptamer displacement from GRK2; inhibition of aptamer binding, % at 10 µM; 330,000 compounds, 0.59% hits; AID 488847, 2010;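 active = inhibition of aptamer binding above 40%, roughly 3 SD of noise, on plates passing a quality check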;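 note: median bead fluorescence of bound FAM aptamer so fluorescent compounds give negative values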
Target sequence (P25098 whole entry, looked up): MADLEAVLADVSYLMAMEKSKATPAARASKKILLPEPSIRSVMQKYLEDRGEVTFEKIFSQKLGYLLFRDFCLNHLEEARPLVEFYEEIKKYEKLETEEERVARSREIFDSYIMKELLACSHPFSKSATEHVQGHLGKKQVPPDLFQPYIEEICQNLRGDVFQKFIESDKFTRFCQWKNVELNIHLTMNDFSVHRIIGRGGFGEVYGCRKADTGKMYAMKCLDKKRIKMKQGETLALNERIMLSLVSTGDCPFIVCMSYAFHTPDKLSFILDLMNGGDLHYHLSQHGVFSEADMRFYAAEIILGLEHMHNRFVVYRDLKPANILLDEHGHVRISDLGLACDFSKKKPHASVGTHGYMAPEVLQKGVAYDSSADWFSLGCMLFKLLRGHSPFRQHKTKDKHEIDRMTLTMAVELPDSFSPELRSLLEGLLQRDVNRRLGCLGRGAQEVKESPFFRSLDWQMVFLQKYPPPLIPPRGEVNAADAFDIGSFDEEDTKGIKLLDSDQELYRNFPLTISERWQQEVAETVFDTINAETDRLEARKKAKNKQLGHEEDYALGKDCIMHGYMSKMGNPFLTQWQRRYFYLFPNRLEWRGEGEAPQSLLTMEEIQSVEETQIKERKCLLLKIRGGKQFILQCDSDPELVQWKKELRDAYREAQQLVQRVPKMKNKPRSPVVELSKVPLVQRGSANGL
HDAC3 inhib – HDAC3 deacetylase inhibitors, primary screen, biochemical, fluorescence, cell-free homogeneous | recombinant HDAC3, fluorogenic peptide/trypsin coupled | inhibition, % at 8.3 µM | Histone deacetylase 3 (Homo sapiens), O15379 | 320,000 compounds, 0.15% hits; in the data active = inhibition above about 26%, passing the limit was not always enough; inconclusive = no clear call, values can overlap the other calls
* hit, by the source's call; i = inactive; ? = inconclusive; . = no result given; + = active, no number. Sampled rows, rich in hits. Any-hit rate of the full collection: about 4.5%.

SMILES	ALR H2O2 inh	Rtt109 Vps75	Efflux pump mplx	Rce1 inh	GRK2 inh	HDAC3 inhib
O=C(CSc1ccccc1)N1CCN(c2ccccc2)CC1	10.6	-4.2	0.0	i	0.0	11.8
C[C@H](CO)N1C[C@H](C)[C@@H](CN(C)Cc2ccc(C(=O)Nc3ccccc3N)cc2)Oc2c(NC(=O)C3CCCCC3)cccc2C1=O	-2.8	11.3	-0.2	.	0.0	?
COC(=O)c1ccc(NC(=O)CSc2nn3c(=O)c(C)nnc3s2)cc1	93.2*	-48.2	0.0	i	0.0	1.1
COc1ccc(-c2cc(C(F)(F)F)nc(SCC(=O)N(C)Cc3cn(C)nc3C)n2)cc1OC	-11.3	4.3	0.0	+	2.0	8.4
Nc1nc(N2CCN(c3ccccc3)CC2)n[nH]1	99.7*	0.7	0.4	i	0.0	-3.9
CCc1ccc(Nc2ncc3c(n2)CC(C)(C)CC3=O)cc1	.	-6.7	0.4	i	0.0	-2.3
C/C(CC(=O)Nc1ccc(N(C)C)cc1)=N\NC(=O)c1ccc([N+](=O)[O-])cc1	94.9*	-3.2	0.1	i	3.0	-1.8
CC(Oc1cccc(Cl)c1)C(=O)N1CCCN(C)CC1 (stereo not drawn)	4.6	-3.1	0.0	i	0.0	1.2
Cc1ccc2[nH]c(C(=O)NN=C3CCCCC3)c(-c3ccccc3)c2c1	.	1.2	0.0	i	0.0	10.5
Cc1cccc(NC(=O)N2CCCC2C(=O)Nc2ccccc2)c1 (stereo not drawn)	1.5	-3.9	-0.1	i	0.0	2.3
O=S(=O)(NCC(c1ccco1)N1CCc2ccccc21)c1ccccc1 (stereo not drawn)	97.4*	-0.4	0.4	i	0.0	-5.5
COc1ccccc1CNC(=O)CCC(=O)n1ncc2cc(C)ccc21	-9.1	15.1	0.0	i	2.0	12.5
O=C1CSC(c2cccc(F)c2)N1c1ccccc1 (stereo not drawn)	98.4*	-6.0	-0.1	i	0.0	8.4
O=C(CN1CCN(c2ccccc2O)CC1)Nc1cccnc1Cl	98.7*	-9.8	0.1	i	0.0	9.3
CN1CCN(c2ccc(Nc3ccnc4cc(Cl)ccc34)cc2)CC1	92.3*	3.8	0.0	i	1.0	1.9
COC(=O)CN(C#N)c1nc(NCc2ccccc2)nc(OC)n1	4.7	-4.8	0.3	i	2.0	-2.8
CCCOc1cccc(C(=O)N(Cc2ccc(OC)c(OC)c2)C2CCS(=O)(=O)C2)c1 (stereo not drawn)	0.7	-2.0	0.0	i	0.0	0.6
Cc1cc(C)nc(Nc2ccc(N3CCOCC3)cc2)n1	98.9*	10.9	0.2	i	5.0	-5.2
O=C1CCC(C(=O)Nc2ccccc2N2CCCC2)=NN1	84.7*	-0.3	-0.1	i	13.0	3.2
COCCN=c1scc(-c2cccs2)n1/N=C/c1ccc(O)c(O)c1O	99.0*	5.4	-0.2	i	0.0	-4.5
O=C(NCc1ccc2c(c1)OCO2)c1cccc(C(=O)NCc2ccc3c(c2)OCO3)c1	-19.2	-14.3	0.1	i	0.0	-6.5
CCCCCCc1c(C)c2ccc(OCC(=O)N[C@@H](Cc3ccccc3)C(=O)O)cc2oc1=O	96.6*	-2.4	0.1	i	1.0	-4.0
CCN(C(=O)COC(=O)/C(C#N)=C/c1ccc(OC)cc1)C1CCS(=O)(=O)C1 (stereo not drawn)	16.6	-0.2	0.0	i	1.0	9.7
CC(C)OC(=O)c1ccc(NC(=O)CSc2nc3ncccc3[nH]2)cc1	98.4*	0.1	-0.1	i	0.0	-6.7
CC(=O)Nc1ccc(NC(=O)CSc2nc(N)c(NC(=O)c3ccco3)c(=O)[nH]2)cc1	99.0*	0.8	0.1	i	0.0	-5.2
SMILES	ALR H2O2 inh	Rtt109 Vps75	Efflux pump mplx	Rce1 inh	GRK2 inh	HDAC3 inhib
Cc1ncc2c(n1)NC(=O)NC2	.	-9.0	.	.	.	.
Cc1ccsc1C(=O)OCC(=O)N1CC(C)CC(C)C1 (stereo not drawn)	-13.8	-6.4	0.0	.	1.0	3.6
O=[N+]([O-])c1cc2c(cc1/C=N/n1c(-c3ccccc3)n[nH]c1=S)OCO2	87.1*	-4.8	-0.1	i	1.0	-10.3
COc1ccc(NC(=O)COc2ccccc2C)cc1S(=O)(=O)N1CCCCC1	-14.2	6.8	0.0	i	2.0	4.9
Cc1cc(=O)oc2cc(OCC(=O)Nc3cccc(S(=O)(=O)N(C)C)c3)ccc12	0.9	3.4	0.1	i	56.0*	1.0
N#Cc1ccsc1NC(=O)COC(=O)C1=NNC(=O)CC1	2.2	-9.8	0.0	.	1.0	-2.1
Cc1cccc(C(=O)NNC2=C(C(=O)C(F)(F)F)CCC2)c1O	97.3*	-12.5	0.0	i	0.0	13.7
Clc1ccccc1CSc1nnc(-c2ccccn2)n1Cc1ccco1	92.5*	3.3	0.2	.	1.0	-7.9
COc1ccc(S(=O)(=O)N2CCCCC2)cc1NC(=O)[C@@H]1CCCN1C(=O)c1cccs1	-3.3	-4.0	-0.1	.	1.0	2.3
CC(Sc1nc2ccccc2s1)C(=O)N1CCOCC1 (stereo not drawn)	99.0*	0.3	0.0	i	0.0	0.1
O=C(CSc1ccccn1)N1CCNC1=O	-19.5	0.5	0.0	.	0.0	2.0
COCCNC(=S)Nc1ccc(N2CCCCC2)cc1	98.9*	-3.4	-0.1	i	0.0	-3.4
COc1ccc(N2CCN(CC(O)COC(c3ccc(F)cc3)c3ccc(F)cc3)CC2)cc1 (stereo not drawn)	23.5	-3.0	0.1	i	0.0	11.6
CCOc1ccc(/C=N/NC(=O)c2nnn(-c3nonc3N)c2CN(C)C2CCCCC2)cc1	1.5	-0.7	0.2	i	1.0	-4.7
CC1CCCCCCC1OC(=O)c1ccccc1C(=O)O (stereo not drawn)	.	1.0	.	.	.	.
CNC(=S)NNc1nncc2ccccc12	106.1*	-4.2	-0.1	i	3.0	?
O=C1NC(=O)C2(CCCCCC2)N1	.	-11.9	.	.	.	.
CCOc1ccc(NCc2cccn2-c2nnc(N3CCC(C(=O)NCCCN4CCCCC4CC)CC3)s2)cc1 (stereo not drawn)	99.2*	-10.9	0.0	i	0.0	8.1
COc1cc(Cl)c(C)cc1NC(=O)CC1SC(N2CCOCC2)=NC1=O (stereo not drawn)	.	0.9	0.0	.	0.0	3.2
CCOC(=O)/C(C#N)=C/c1ccc(OC(=O)c2ccccn2)cc1	97.5*	15.3	0.2	i	4.0	5.4
Cc1cccc(NC(=O)COc2ccc(/C=N\n3cnnc3)cc2)c1	-2.0	6.8	-0.2	i	43.0*	6.9
N#C/C(=C\c1ccc(O)c(O)c1)C(=O)Nc1ccccc1	99.1*	0.7	0.3	.	2.0	6.4
O=C(CNC(=O)c1cccc(F)c1)OCCOc1cccc(Cl)c1	.	3.5	0.1	i	3.0	2.0
O=C(NC(Cc1ccccc1)C(=O)N1CCCCCC1)c1ccccc1 (stereo not drawn)	-16.3	-4.9	0.1	i	3.0	-16.1
